# IMPase Li cell – membrane-permeable IMPase blocker, potentiated with lithium; CHO-M1 cells, IP1 TR-FRET (IP-One), carbachol + lithium; Potency, µM (top dose mostly 59.4 µM), inactives show top-dose activity, negative = IMPase inhibition, hits mostly inhibitors; 210,000 tested, 0.35% active;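 further: IP1 builds up when IMPase is blocked and the TR-FRET signal falls; plate controls were basal vehicle for no effect and high inhibitor control for full effect; nearly all actives have a fitted effect of over 50% in size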
#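 Lithium-sensitised IP1 accumulation assay; M1-expressing CHO cells treated 30 min at 37C with compound. Competitive antibody detection by time-resolved FRET followed a 10 min room-temperature lysis step.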
# GCN5L2 inh – blocks human GCN5L2 histone acetyltransferase; Q92830; GCN5L2 HAT assay, ThioGlo1 CoA-SH fluorescence; Potency, µM (doses to about 58.9 µM), for the others: top-dose activity change, negative = inhibition, most hits filed as inhibitors; 390,000 tested, 0.21% active; AID 504327; further: on the % scale 0 is the no-effect control and ±100 the full control effect
#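 GCN5L2 (20 nM) in 50mM HEPES pH 7.5, 0.1mM EDTA, 0.01% Tween-20 preincubated 15 min with compounds at room temperature. Reaction started with H3(1-25) 75uM, acetyl-CoA 70uM, ThioGlo1 50uM; CoA-thiol fluorescence (Ex340/Em540) read at 0 and 20 min.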
# Sfp inh – blocks B. subtilis Sfp PPTase activity; Q9F4F7; Biochemical Sfp PPTase activity, qHTS; Potency, µM, without a hit: largest response in the series, negative = inhibition, most hits filed as inhibitors; 310,000 tested, 3.5% active;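 further: the enzyme is Sfp with the accession as filed and its product quenches rhodamine fluorescence; 0% = enzyme reaction without inhibitor and -100% = no enzyme wells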
#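 Sfp 15 nM + cpd, 15 min RT; start w/ rhodamine-CoA 5 uM, BHQ-2-YbbR 12.5 uM (final); 50 mM Hepes pH 7.6, 10 mM MgCl2, 0.01% NP-40, 0.01% BSA; read 525/598 nm at 0 and 30 min.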
# NPSR antagonist – blocks cAMP signaling of the human neuropeptide S receptor | Q6W5P4 | 220,000 tested, 1% active | CHO-NPSR cells, cAMP TR-FRET, antagonist mode | Potency, µM (series often up to 38.3 µM), for inactives: at the highest dose activity change, negative = inhibition, hits mostly inhibitors; further: on the % scale 0 is the no-effect control and ±100 the full control effect; nearly all actives have a fitted effect of over 50% in size
# Target sequence (Q6W5P4 whole entry, looked up): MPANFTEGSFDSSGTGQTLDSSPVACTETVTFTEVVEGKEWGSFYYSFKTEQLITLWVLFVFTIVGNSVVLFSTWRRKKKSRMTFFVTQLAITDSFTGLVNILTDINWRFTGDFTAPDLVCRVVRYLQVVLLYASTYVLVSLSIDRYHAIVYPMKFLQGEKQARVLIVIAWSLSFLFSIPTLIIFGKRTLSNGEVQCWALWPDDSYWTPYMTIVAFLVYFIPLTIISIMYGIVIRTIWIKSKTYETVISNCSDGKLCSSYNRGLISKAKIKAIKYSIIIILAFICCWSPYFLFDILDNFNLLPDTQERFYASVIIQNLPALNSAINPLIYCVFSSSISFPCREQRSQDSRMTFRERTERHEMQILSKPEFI
# Epigenetic derep – epigenetic control regulation, reporter derepression; murine LDR cells, GFP reporter derepression, 30 h; Potency, µM (doses to about 53.9 µM), for the others: at the highest dose GFP activation, most hits filed as activators; 280,000 tested, 0.2% active; AID 1865; further: % of control where 0% means no effect; nearly all actives have a fitted effect of over 60% in size
#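 Murine LDR cells bearing a silenced CMV-driven GFP reporter were exposed to compound for 30 h at 37 C. After PBS washes, GFP-positive cells (20-120 um objects) counted by laser-scanning microplate cytometry.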
# JMJD2E inh – blocks human JMJD2E demethylase activity. B2RXH2. 230,000 tested, 1.6% active. Potency, µM (highest dose often 57.1 µM), inactives show at the highest dose activity change, negative = inhibition, actives largely listed as inhibitors. JMJD2E catalytic domain, FDH-coupled NADH fluorescence (FDH is formaldehyde dehydrogenase);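 further: 0% = wells with enzyme and -100% = buffer wells without enzyme; nearly all actives have a fitted effect of over 50% in size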
# Target sequence (B2RXH2 1-337 limits assumed): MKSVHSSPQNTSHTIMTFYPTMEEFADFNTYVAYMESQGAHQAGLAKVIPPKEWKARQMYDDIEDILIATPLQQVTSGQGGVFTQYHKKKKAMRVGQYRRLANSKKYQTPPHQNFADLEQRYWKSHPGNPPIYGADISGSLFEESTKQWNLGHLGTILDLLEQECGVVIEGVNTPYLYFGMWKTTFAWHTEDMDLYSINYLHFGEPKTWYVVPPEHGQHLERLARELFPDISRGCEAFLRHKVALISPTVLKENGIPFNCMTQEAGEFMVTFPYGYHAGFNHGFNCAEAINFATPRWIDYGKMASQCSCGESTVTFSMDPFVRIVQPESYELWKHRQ
# * = called active by the depositor; ? = inconclusive; . = no result given; [ ] = another dose, or the depositor's remark. A selection: hits, their analogues and other compounds. The true share with any hit is near 3.6%. Unless noted, the call rests on the fitted dose curve; in most records, active means well fitted curve in the direction sought with a large enough effect; inconclusive means small, poorly fitted or top-dose-only effect, or another doubt; inactive means no such curve, though single readings can be large; an effect the other way counts as inactive or inconclusive. Potency means the concentration at half of the fitted maximal effect.
SMILES,IMPase Li cell,GCN5L2 inh,Sfp inh,NPSR antagonist,Epigenetic derep,JMJD2E inh
CCCN1CCN(c2nnc(-n3cccc3C(=O)Nc3cc(Cl)ccc3C)s2)CC1,.,23%,.,.,5%,.
CC(C(=O)N(C)C1CCS(=O)(=O)C1)N1C(=O)/C(=C/c2ccc(F)cc2)SC1=S (stereo unspecified),.,-14%,50µM*,.,.,.
CC(C)(C)C(=O)C(Cl)C(=O)Nc1ccccc1 (stereo unspecified),.,-24%,45µM*,-20%,2%,5%
Fc1ccc(C(c2ccc(F)cc2)N2CCN(C/C=C\c3ccccc3)CC2)cc1,31%,11µM*,-1%,.,-2%,-2%
O=C(CN1CCN(c2ccc(O)cc2)CC1)N1CCc2ccccc21,.,-6%,40µM*,.,.,.
CCOc1cc(/C=N/Nc2nnc(C)n2N)ccc1O,.,20%,56µM*,.,.,.
CCCc1ccc(C(=O)O)cc1,.,16%,17%,.,.,.
COc1ccc(N=C2O/C(=C/c3sc(=S)n(CC4CCCO4)c3O)N=C2C#N)cc1 (stereo unspecified),.,-19%,2.8µM*,?,5%,2%
CCOC(=O)CCC(NC(=O)CCC(=O)NC(CCC(=O)OCC)C(=O)OCC)C(=O)OCC (stereo unspecified),-8%,0%,15%,16%,7%,-3%
Cc1[nH]cnc1CSCCN,2%[38.3 µM],-5%,7.1µM*,-11%[46.1 µM],0%,-10%
CCN(Cc1ccncc1)S(=O)(=O)c1ccc(C(C)=O)cc1,13%[38.3 µM],-6%,79µM*,?,3%,-4%
Cc1c(Cl)cccc1NC(=O)CC(Cc1ccccc1)C(=O)O (stereo unspecified),.,2%,21%,.,.,.
COc1cc2c(cc1OC)CN(c1ccc([N+](=O)[O-])cc1Cl)CC2,10%,-4%,-50%,-32%,5%,8%
CC(=O)c1cccc2c(O)c(C3=Nc4ccccc4C3=O)[nH]c12,67%,-4%,40µM*,?,-1%,?
S=C(Nc1ccc(Cl)cc1Cl)Nn1cnnc1,7%,-18%,13µM*,26%,0%,-1%
COc1cc(OC)c2c(-c3ccccc3)cc(=O)oc2c1C(CCN1CCN(c2ccccc2)CC1)c1ccc(N(C)C)cc1 (stereo unspecified),.,1%,1%,7%,2%,-2%
CC(=O)NNc1nc(-c2ccc(C)cc2)cs1,-4%,-5%,40µM*,17%,-1%,?
Cc1ccc(/C=N/NC(=O)Cc2c[nH]c3ccccc23)c(C)c1,3%[38.3 µM],-10%,-18%,?,-1%,1%
CON(C)C(=O)c1nnc2c(n1)[nH]c1ccccc12,.,.,8%,.,1%[10.1 µM],.
O=C(CSc1ncnc2nc[nH]c12)c1ccc(Cl)cc1,.,?,50µM*,.,.,.
C/C(=N\Nc1nccnc1Cl)c1ccc(F)cc1,2%,-4%,22µM*,-14%,0%,-22%
Cc1nnc(NC(=O)CSc2nc(C(C)C)nc3ccccc23)s1,7.9µM*,-18%,4%,20%[46.1 µM],7%,0%
O=C(CSc1nnc(-c2cccs2)n1Cc1ccco1)Nc1ccc2c(c1)OCO2,13%[38.3 µM],0%,?,-27%[46.1 µM],-3%,7%
O=C(Nc1cccc(S(=O)(=O)NC2=NCCCCC2)c1)c1cc(-c2ccncc2)nc2ccccc12,12%,-26%,2%,-9%,1%,12%
N=C(N)SCc1cn(-c2ccccc2)nc1-c1ccc(Br)cc1,23%,-10%,50µM*,?,-3%,-7%
SMILES,IMPase Li cell,GCN5L2 inh,Sfp inh,NPSR antagonist,Epigenetic derep,JMJD2E inh
N#Cc1ccccc1OCC(O)CNCCNC(=O)Nc1ccccc1 (stereo unspecified),4%,-2%,4%,.,1%,.
COc1cc(/C=c2/sc3nc(-c4ccccc4)c(-c4ccccc4)n3c2=O)cc(OC)c1OC,5%,39%,17%,-1%,2%,-3%
CCN(CC)S(=O)(=O)c1nnc(NC(=O)COc2cccc(C)c2)s1,.,2%,.,.,-2%,.
COCCN(CCOC)c1nc(C)nc2c1nc(-c1ccccc1)n2CCCN(C)C,-8%,.,32%,.,-2%,?
Cc1noc(C)c1-c1nccc(N2CCN(C)CC2)n1,16%,-8%,4%,.,.,.
CCc1nnc(NC2=NCCC2)s1,11%[38.3 µM],-2%,56µM*,-2%[46.1 µM],-1%,?
O=C(Cc1ccc(F)cc1)Nc1nc(-c2ccc(F)cc2)cs1,.,-4%,12%,.,.,.
Cc1cc2ccccc2n1-c1ccc(C(=O)N2CCC(C(=O)NCc3ccc(F)cc3)CC2)s1,.,-1%,.,.,-3%,.
CNC(=O)NC(=O)CSc1nc(-c2cccs2)c(C#N)c(=O)[nH]1,5µM*,-4%,8%,?,0%,-12%
CN1c2ccsc2C(O)=C(C(=S)Nc2ccc(F)c(Cl)c2)S1(=O)=O,32%[38.3 µM],-11%,50µM*,8%[46.1 µM],8%,?
O=C(COC(=O)c1ccc([N+](=O)[O-])s1)Nc1ncc(C(F)(F)F)cc1Cl,-2%,-3%,?,2%,0%,20µM*
CCN(CC)C(=O)CSc1nc2c(sc(=S)n2-c2ccccc2)c(=O)n1-c1ccccc1OC,.,-7%,15%,.,.,.
O=C(NCCOc1ccccc1)O[C@@H]1C(=O)c2cc(Br)ccc2O[C@H]1c1ccc2c(c1)OCO2,-1%,.,26%,.,0%,4%
CN1C(=O)/C(=C2/C=CC=CN2C)OC1=S,4%[38.3 µM],-5%,56µM*,4%[46.1 µM],0%,0%
CCOC(=O)c1cnc2ccccc2c1NCc1ccco1,.,-2%,45µM*,?,13%,?
Cc1nc(SCC(=O)NCc2ccco2)c2c3c(sc2n1)CCCC3,?,-7%,?,-23%[46.1 µM],4%,1%
COc1ccc(Nc2ccccc2N)cc1,8%,0%,-30%,-28%,?,10µM*
O=C(Nc1ccc(S(=O)(=O)N2CCOCC2)cc1)c1ccco1,16%[38.3 µM],3%,7%,4%[46.1 µM],0%,3%
CC(=O)n1c2ccccc2c2nc3ccccc3nc21,.,?,13%,.,.,.
COc1cc2c(cc1OC)C(COc1ccc(C(C)C)cc1)N(C(=O)c1ccc(S(=O)(=O)N3CCCC3)cc1)CC2 (stereo unspecified),.,-3%,.,.,2%,.
Cc1cccc(C)c1NC(=O)Cn1c(=O)n(CCC(=O)NCc2ccc3c(c2)OCO3)c(=O)c2sccc21,.,-1%,.,.,-2%,.

# Screening data: PubChem, National Center for Advancing Translational Sciences (NCATS)
